An excerpt weighted towards active compounds, which were near 1.2% of everything screened.
S1P2 agonist – activates the human S1P2 receptor. O95136. S1P2-expressing cell line, agonist reporter read-out. activation, % at 4.5 µM. actives 0.46% (n = 97,000); in the data active = activation above about 16%;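 also: 0% = vehicle low control and 100% = maximal reference agonist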
GALR2 blocker – antagonists of human galanin receptor 2 (GALR2); actives 0.39% (n = 140,000); inhibition, % at 4 µM; O43603; GALR2-expressing cells, antagonist mode; in the data active = inhibition above about 27%;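 also: cells stimulated with galanin 1-16 at roughly its EC80; 0% = agonist challenge control and 100% = basal control without agonist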
Target sequence (O43603 whole entry, looked up): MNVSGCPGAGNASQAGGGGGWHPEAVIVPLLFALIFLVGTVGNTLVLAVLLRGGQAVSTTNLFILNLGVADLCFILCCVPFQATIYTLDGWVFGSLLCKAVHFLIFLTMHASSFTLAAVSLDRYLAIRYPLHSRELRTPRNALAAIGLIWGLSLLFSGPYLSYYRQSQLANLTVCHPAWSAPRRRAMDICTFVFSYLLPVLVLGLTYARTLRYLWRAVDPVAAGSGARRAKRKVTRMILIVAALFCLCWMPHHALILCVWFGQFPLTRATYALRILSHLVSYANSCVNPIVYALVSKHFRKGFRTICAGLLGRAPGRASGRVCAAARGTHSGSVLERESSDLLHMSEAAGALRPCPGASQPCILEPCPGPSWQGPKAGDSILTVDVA
S1P2 antag – blocks the human S1P2 receptor. O95136. cell-based S1P2 antagonist assay, inhibition at 5 uM. inhibition, % at 5 µM. actives 0.21% (n = 97,000); in the data active = inhibition above about 45%;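 also: CRE beta-lactamase reporter cells expressing human S1P2 stimulated with S1P; 0% = agonist at EC80 alone and 100% = agonist plus reference antagonist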
GALR2 ag – agonists of human galanin receptor 2 (GALR2); O43603; GALR2-expressing cells, agonist activation read-out; activation, % (concentration not given with the values); actives 0.48% (n = 140,000); in the data active = activation above about 5%, passing the limit was not always enough;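 also: 0% = vehicle buffer wells and 100% = reference agonist at full effect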
Starred values were filed as active, the others as inactive; . = not tested or not shown.

SMILES	S1P2 agonist	GALR2 blocker	S1P2 antag	GALR2 ag
Clc1ccc(C2=Nn3c(nnc3-c3n[nH]c4c3CCC4)SC2)cc1Cl	-4	-12	-15	5.2*
O=C(Nc1nnc(-c2ccc(Cl)cc2)o1)c1nc2ccccc2s1	-9	-7	51*	0
COc1ccc(OC)c(C2=Nn3c(nnc3-c3cc(OC)c(OC)c(OC)c3)SC2)c1	40*	13	-25	1
COc1cc(-c2nnc(COC(=O)c3cc(C)nc4ccc(C)cc34)o2)cc(OC)c1OC	27*	-25	-37	0
O=C(Nc1ccccc1)c1sc2cc(C(F)(F)F)cnc2c1-c1cccs1	-6	3	46*	-1
Cc1cc(C)c(-c2cc(NC(=O)CSc3n[nH]c(N)n3)n(-c3ccccc3)n2)cc1C	-8	-2	-2	-1
CCN(C(=O)c1ccc(S(C)(=O)=O)cc1)C12CC3CC(CC(C3)C1)C2	.	6	.	-1
COc1ccc(NC(=O)COC(=O)c2cc(OC)c(OC)cc2NC(=O)c2ccco2)cc1OC	18*	0	-20	0
c1ccc(C(c2ccccc2)N2CCN(c3nc4ccccc4n4cnnc34)CC2)cc1	24*	-1	29	0
Cc1ccc(SCC(=O)Nc2ccc(N3CCN(C)CC3)c(F)c2)cc1	-5	-13	9	7.8*
CCOC(=O)Nc1ccc2c(c1)N(C(=O)CCN(C)C)c1ccccc1S2	-8	30*	-5	-2
CCOC(=O)/C(C#N)=C\c1ccc(OCC(=O)Nc2ccc(C)cc2C)c(OC)c1	-3	0	19	-1
Cc1cc(C(=O)CN2C(=O)NC(C)(c3cccc(Br)c3)C2=O)c(C)n1Cc1ccco1 (stereo unspecified)	36*	-4	-11	-1
O=C(CN1CCSCC1)N/N=C/c1ccc(F)c(F)c1	3	-4	10	-1
CC(C)CC(=O)NC(=S)Nc1ccc(S(=O)(=O)Nc2nccs2)cc1	.	4	.	-1
c1csc(C2=Nn3c(nnc3-c3ccncc3)SC2)c1	-10	18	49*	-2
CCOC(=O)c1cnc(-n2nc(C)cc2C)nc1NC1CCCCC1	-11	0	91*	0
COc1ccc(C(=O)/C=C/c2cn(CN3CCN(C)CC3)c3ccccc23)cc1	2	9	14	6
CCOC(=O)c1sc(Nc2nc3c(OC)cccc3s2)nc1C	.	-3	.	46*
CCOC(=O)N1CCN(C(=O)c2ccc(NC(C)=O)cc2)CC1	-11	9	11	-1
COc1ccc(/C=c2\sc3nc(-c4ccccc4)c(-c4ccccc4)n3c2=O)cc1OC	22*	-14	-3	-2
Cc1ccc(/C=C2\C(=O)Nc3ccccc32)o1	.	1	.	-1
COc1ccc(CCN2CC(C#N)=C3c4cc(OC)c(OC)cc4CCN3C2)cc1OC	24*	-3	-37	-1
Cc1ccc(C)c(N2CCN(c3nnnn3-c3ccccc3)CC2)c1	1	-13	-27	0
FC(F)(F)c1cc(-c2ccccc2)nc(N2CCCCCC2)n1	-5	-19	6	0
SMILES	S1P2 agonist	GALR2 blocker	S1P2 antag	GALR2 ag
O=C(COC(=O)c1cc(S(=O)(=O)N2CCOCC2)ccc1O)NCCc1ccccc1	0	4	-22	-2
Cc1ccccc1-n1c(=O)c(C#N)cc2c(=O)n3ccccc3nc21	63*	-56	-104	74*
CCOC(=O)c1ccc2[nH]c(C)c(CCC(C)=O)c(=O)c2c1	0	-9	13	-2
C=CCSc1nc2ccccc2n1C(=O)/C=C/c1cc(OC)c(OC)c(OC)c1	-6	7	54*	1
COc1ccc(NC(=O)c2c3c(nc4ccccc24)CCC3)cc1S(=O)(=O)N1CCOCC1	.	9	.	-3
O=c1c(-c2nc3ccccc3s2)cccn1Cc1ccc(Cl)c(Cl)c1	109*	-13	-117	12*
CCCc1nn(-c2cc(Cl)ccc2OC)c2c1C(=O)CCC2	59*	-5	-23	1
COc1ccccc1-c1cc(C(F)(F)F)nc(S(=O)(=O)CCCC(=O)O)n1	-7	-9	-9	-2
Cc1ccc(Cn2ncc(Cl)c(Cl)c2=O)cc1	.	22	.	0
COc1ccc(Nc2nc(N3CCCCC3)c3ccccc3n2)cc1	-5	19	56*	0
CC(C)CCNc1nc(-c2ccco2)c2c(c1C#N)CCCC2	37*	0	-50	10
O=C(Nc1ccc(S(=O)(=O)N2CCCCC2)cc1)c1ccc(CN2CCc3ccccc3C2)cc1	-4	19	52*	-1
O=C(Nc1ccc2c(c1)OCO2)c1cnn2cccnc12	-1	19	14	374*
N#CCN1CCN(CC(=O)Nc2cccc3ccccc23)CC1	760*	3	3	-2
Cc1ccc(NC(=O)CCc2ccc(S(=O)(=O)N3CCOCC3)cc2)c(C)c1	0	-12	-5	0
COc1ccccc1-c1nnc2n1N=C(C(C)(C)C)CS2	-5	-7	0	0
O=C(CN1C(=O)NC2(CCc3ccccc32)C1=O)Nc1ccc(N2CCOCC2)cc1 (stereo unspecified)	1	-2	-16	-3
O=C(c1cn(-c2ccccc2)nc1-c1cccs1)N1CCN(c2ccc(F)cc2)CC1	-2	0	1	-2
O=c1ccn(-c2cccc(C(F)(F)F)c2)nc1-c1ccn(-c2cccc(Cl)c2)n1	28*	-3	-24	-1
COCCCNC(=O)c1cc2c(=O)n3cccc(C)c3nc2n(C(C)C)c1=N	5	-6	-3	6
Cn1nnnc1SCC(=O)NC(=O)Cc1ccccc1	-2	-8	13	-1
Cn1c(C(=O)O)c(CC(=O)Nc2ccc3c(c2)OCCO3)c2ccccc21	-3	2	3	-3
COc1ccc(CC(=O)Nc2cccc(-c3nnc(-c4cccc(C)c4)o3)c2)cc1OC	.	28*	.	-1
CC(CC(=O)NC1CCCC1)c1ccccc1 (stereo unspecified)	-4	1	11	-2
CCCCS(=O)(=O)/C=C\C=C/S(=O)(=O)CCCC	-6	104*	97*	-4
SMILES	S1P2 agonist	GALR2 blocker	S1P2 antag	GALR2 ag
Cc1ccc(-c2nnc3c4ccccc4c(C)nn23)cc1S(=O)(=O)N1CCN(CCO)CC1	17*	-3	-41	1
Oc1ccccc1-c1nc2cnccn2c1Nc1ccc2c(c1)OCCO2	-3	-2	-5	-3
CC(C)CNC(=O)c1cccc(NC(=O)c2ccc(Cl)c([N+](=O)[O-])c2)c1	.	4	.	1
O=C(Nc1nc2ccccc2s1)c1cc2c(s1)-c1ccccc1OC2	40*	-4	-45	3
O=C(CSc1nc2c(c(=O)n1-c1ccc(Cl)cc1)SCC2)N1CCOCC1	21*	-6	-8	-1
COc1cc2c(cc1OC)C1=C(C#N)CCC(=O)N1CC2	62*	-22	-27	0
CCC(C)C1NC(=S)N(C2CCCCC2)C1=O (stereo unspecified)	-4	9	-19	0
CCCCn1c(NC(=O)c2ccccc2Cl)c(C#N)c2nc3ccccc3nc21	14	-1	-7	7.3*
CCCCC1NC(=S)N(C2CCCCC2)C1=O (stereo unspecified)	.	1	.	7.1*
